Cycloheximide cs = counter-screen for Shiga toxin inhibitors: cycloheximide protein synthesis inhibition. cell reporter, cycloheximide protein synthesis inhibition counterscreen. max response, %. 300,000 tested, 12% active. AID 2314; in the data active means max response mostly above about 13%, no sharp cut-off; inactive means mostly below about 14%; further: read at 38.3 µM for the half of the compounds with a filed dose; 0% is about no effect
Pf growth 96h = inhibits malaria parasite growth, 96 h; P. falciparum luciferase reporter growth, 96 h; Potency, µM (doses to about 28.7 µM), inactives show top-dose activity change, negative = inhibition, hits mostly inhibitors; 320,000 tested, 6.9% active; AID 504834; further: potency means the concentration at half of the fitted maximal effect; on the % scale 0 is the no-effect control and ±100 the full control effect
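P. falciparum expressing integrated firefly luciferase, in erythrocytes at 2% hematocrit, 0.05% parasitemia, incubated with compounds 96 h at 37 C, 5% CO2. Growth inhibition read as loss of luminescence; two-generation exposure targets delayed-death apicoplast inhibitors.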
LmPK inh = inhibitors of Leishmania mexicana pyruvate kinase; Q27686; purified LmPK, Kinase-Glo ATP luminescence, 1 h; Potency, µM (top dose mostly 57.5 µM), for the others: at the highest dose activity change, negative = inhibition, hits mostly inhibitors; 290,000 tested, 0.37% active; AID 1721; further: potency means the concentration at half of the fitted maximal effect; on the % scale 0 is the no-effect control and ±100 the full control effect
Target sequence (Q27686 whole entry, looked up): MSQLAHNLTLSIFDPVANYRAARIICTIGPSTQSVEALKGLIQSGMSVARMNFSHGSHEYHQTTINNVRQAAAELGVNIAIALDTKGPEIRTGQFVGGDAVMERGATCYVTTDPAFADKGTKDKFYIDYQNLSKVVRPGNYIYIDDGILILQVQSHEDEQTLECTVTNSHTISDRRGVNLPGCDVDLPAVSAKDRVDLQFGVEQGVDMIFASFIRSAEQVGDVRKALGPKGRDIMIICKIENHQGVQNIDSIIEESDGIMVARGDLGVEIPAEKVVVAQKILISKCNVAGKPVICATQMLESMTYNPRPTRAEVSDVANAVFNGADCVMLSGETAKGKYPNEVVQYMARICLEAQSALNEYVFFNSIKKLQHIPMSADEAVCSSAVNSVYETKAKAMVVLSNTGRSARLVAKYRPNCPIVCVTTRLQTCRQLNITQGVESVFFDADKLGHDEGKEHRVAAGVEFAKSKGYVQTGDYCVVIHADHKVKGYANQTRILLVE
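Purified LmPK (0.1 nM) with 0.5 mM PEP and 0.1 mM ADP in imidazole buffer pH 7.2 with MgCl2/KCl, 1 h at room temperature. ATP formed was read by luciferase luminescence and normalized to no-enzyme and uninhibited controls.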
Shiga inhibitor = Shiga toxin inhibition; Vero cells, Shiga toxin protein synthesis inhibition reporter; inhibition, % at 38.7 µM; 290,000 tested, 9.2% active; in the data active means inhibition mostly above about 28%, no sharp cut-off; inactive means mostly below about 43%; further: 0% is about no effect
Pf growth 48h = inhibits P. falciparum growth in the first generation, 48 h; P. falciparum luciferase growth in erythrocytes, 48 h; Potency, µM (highest dose often 28.7 µM), inactives show at the highest dose activity change, negative = inhibition, usual class: inhibitors; 310,000 tested, 5.9% active; AID 504832; further: potency means the concentration at half of the fitted maximal effect; on the % scale 0 is the no-effect control and ±100 the full control effect
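Parasite viability was followed by luminescence of a genomically integrated firefly luciferase. Cultures held 0.1% parasitemia at 2% hematocrit (final), incubated under 5% CO2 at 37 C.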
* hit, by the source's call; [ ] = another dose, or the depositor's remark. Hits are enriched below; roughly 22% of the tested compounds scored in any of these assays. Unless noted, the call rests on the fitted dose curve; in most records, active means well fitted inhibition curve with a large enough effect; inconclusive means small, poorly fitted or top-dose-only effect, or another doubt; inactive means no such curve, though single readings can be large or run the other way.

How did O=S(=O)(NCc1ccc(F)cc1)c1ccc(Br)cc1Br do in these assays?
Pf growth 96h: 38%; Pf growth 48h: 2%

How did O=C(O)c1ccc2c(c1)C1C=CCC1C(c1cc3c(cc1Br)OCO3)N2 (centres undefined) do in these assays?
Cycloheximide cs: -2; Pf growth 96h: inconclusive; LmPK inh: 6%; Shiga inhibitor: -28; Pf growth 48h: 1%

Results for N#C/C(=C\C=C\c1ccccc1)C(=O)NCc1ccco1 ?
Cycloheximide cs: 20; Pf growth 96h: 15µM*; LmPK inh: 5%; Shiga inhibitor: 38; Pf growth 48h: inconclusive

What do the screens show for `CCN(CC)S(=O)(=O)c1cc(C(=O)N=c2sccn2C)ccc1OC`?
Cycloheximide cs: 2; Pf growth 96h: inconclusive; LmPK inh: -7%; Shiga inhibitor: 7; Pf growth 48h: 23%

Results for CCCCNC(=S)N(C)/N=C/c1sc(N2CCCCC2)nc1-c1cccs1 ?
Cycloheximide cs: -2; Pf growth 96h: 12µM*; LmPK inh: 1%; Shiga inhibitor: 4; Pf growth 48h: 10µM*

What do the screens show for `COc1ccc(NC(=O)NCCCN2CCc3ccccc3C2)cc1`?
Cycloheximide cs: -2; Pf growth 96h: 19%; LmPK inh: 1%; Shiga inhibitor: 10; Pf growth 48h: 10%

How did COc1cccc(N2CCN(CC(=O)Nc3ccccc3C(=O)NCc3ccccc3)CC2)c1 do in these assays?
Pf growth 96h: inconclusive; Pf growth 48h: 9.3µM*

How did O=C(Nc1ccccc1)/C(=C/c1ccc(O)cc1)NC(=O)c1ccco1 do in these assays?
Cycloheximide cs: -5; Pf growth 96h: 18%; LmPK inh: 0%; Shiga inhibitor: -11; Pf growth 48h: -6%

Results for Cc1ccc(CNC(=O)c2ccc(N3CCC4(CC3)CC(c3cccc(Br)c3)=NO4)c(NC(=O)c3cccc(C)c3)c2)cc1 ?
Pf growth 96h: -7%; Pf growth 48h: inconclusive

How did O=C(NCC1CCCO1)c1csc2c1CCCCC2 (centres undefined) do in these assays?
Cycloheximide cs: 11; LmPK inh: -3%; Shiga inhibitor: 7; Pf growth 48h: 3%

How did Cc1cc(OC(C)C(=O)N(Cc2ccco2)C2CCS(=O)(=O)C2)ccc1Cl (centres undefined) do in these assays?
Cycloheximide cs: -2; Pf growth 96h: -12%; LmPK inh: 4%; Shiga inhibitor: 17; Pf growth 48h: -4%

Results for CCCN1CCN(C(=O)CN2C(=O)COc3ccc(S(=O)(=O)N(CC)CC)cc32)CC1 ?
Cycloheximide cs: -1; Pf growth 96h: 2.9µM*; LmPK inh: -3%; Shiga inhibitor: -5; Pf growth 48h: -2%

What do the screens show for `O=C(N/N=C/c1ccco1)c1cc(-c2ccccc2)n[nH]1`?
Cycloheximide cs: 20*; Pf growth 96h: -23%; LmPK inh: 0%; Shiga inhibitor: 46*; Pf growth 48h: inconclusive

Results for Cc1cc(C)c2c(n1)sc1c(-c3ccccc3)c(C#N)c(N)nc12 ?
Cycloheximide cs: -3; Pf growth 96h: 2%; LmPK inh: 1%; Shiga inhibitor: 21; Pf growth 48h: 5%

Results for NCC(O)(c1ccc(Cl)cc1)c1ccc(Cl)cc1 ?
Cycloheximide cs: 5; Pf growth 96h: 4.7µM*; LmPK inh: 0%; Shiga inhibitor: -7; Pf growth 48h: inconclusive

What do the screens show for `COc1ccc(F)cc1S(=O)(=O)Nc1ccc(C)cc1`?
Cycloheximide cs: -2; Pf growth 96h: -26%; LmPK inh: 0%; Shiga inhibitor: -25; Pf growth 48h: -16%

Results for CCC(CO)NS(=O)(=O)c1cc(-c2nn(C)c(=O)c3ccccc23)ccc1C (centres undefined) ?
Cycloheximide cs: -2; Pf growth 96h: 137%; LmPK inh: -3%; Shiga inhibitor: -22; Pf growth 48h: -4%

Results for O=C(Cc1ccc(Cl)cc1)NNC(=S)NC(=O)c1cccnc1 ?
Cycloheximide cs: -3; Pf growth 96h: 4.1µM*; LmPK inh: 3%; Shiga inhibitor: 10; Pf growth 48h: -66%

Results for O=C(COc1ccc2ccccc2c1)Nc1ccc(Br)cc1C(=O)O ?
Cycloheximide cs: 2; Pf growth 96h: inconclusive; LmPK inh: 8%; Shiga inhibitor: -4; Pf growth 48h: 3%

Results for CCc1ccc(N(CC(=O)NC(C)C)C(=O)CCC(=O)Nc2ccccn2)cc1 ?
Cycloheximide cs: -2; Pf growth 96h: inconclusive; LmPK inh: -3%; Shiga inhibitor: -4; Pf growth 48h: -11%

How did CC(Sc1nc(NCc2ccccc2)nc(N(C)C)n1)C(=O)Nc1ccccc1 (centres undefined) do in these assays?
Cycloheximide cs: -1; Pf growth 96h: 5.2µM*; LmPK inh: 8%; Shiga inhibitor: -9; Pf growth 48h: inconclusive

How did Cc1cc(NC(=O)COC(=O)c2ccccc2[N+](=O)[O-])no1 do in these assays?
Cycloheximide cs: 28*; Pf growth 96h: 34%; LmPK inh: 0%; Shiga inhibitor: 45; Pf growth 48h: 215%

What do the screens show for `CC(=O)N1CCN(c2ccc(NC(=O)c3ccc(C)cc3)cc2)CC1`?
Cycloheximide cs: 9; Pf growth 96h: 116%; LmPK inh: -2%; Shiga inhibitor: 35; Pf growth 48h: 5%

What do the screens show for `Nc1nnnn1CC(=O)N/N=C/c1cccs1`?
Cycloheximide cs: 17*; Pf growth 96h: 26%; LmPK inh: -5%; Shiga inhibitor: 25; Pf growth 48h: 4%

Results for CCOc1ccc(C(C)=O)cc1CSc1nc2nc(C)cc(C)n2n1 ?
Cycloheximide cs: -4; Pf growth 96h: -21%; LmPK inh: -5%; Shiga inhibitor: 2; Pf growth 48h: -17%

How did O=C(CN1CCN(c2ccc(F)cc2)CC1)NC(=O)NCc1ccco1 do in these assays?
Cycloheximide cs: 1; Pf growth 96h: -6%; LmPK inh: 6%; Shiga inhibitor: -6; Pf growth 48h: inconclusive

How did O=C(C1CC1)N1CCc2cc(Br)cc(S(=O)(=O)N3CCOCC3)c21 do in these assays?
Cycloheximide cs: -1; Pf growth 96h: 37%; LmPK inh: 5%; Shiga inhibitor: 12; Pf growth 48h: 5.2µM*

How did COc1ccc(CCNC(=O)c2cc3c(=O)n(C)c4ccccc4c3n2C)c(OC)c1 do in these assays?
Cycloheximide cs: -1; Pf growth 96h: inconclusive; LmPK inh: 0%; Shiga inhibitor: -20; Pf growth 48h: inconclusive

Results for CCCCc1ccc(Nc2nc(CCC)cc(=O)[nH]2)cc1 ?
Cycloheximide cs: -1; LmPK inh: 1%; Shiga inhibitor: -10; Pf growth 48h: 10µM*

What do the screens show for `Cn1c(NCc2ccco2)nc2c1c(=O)n(Cc1ccc(Br)cc1)c(=O)n2C`?
Cycloheximide cs: -1; LmPK inh: 2%; Shiga inhibitor: -9; Pf growth 48h: 9.3µM*
